From PubChem BioAssay
An excerpt weighted towards active compounds, which were near 12% of everything screened.
Pf growth 96h: P. falciparum growth inhibition at 96 hour, primary screen for plastid delayed-death inhibitors | P. falciparum luciferase reporter growth, 96 h | 320,000 compounds, 6.9% hits | Potency, µM (series often up to 28.7 µM), inactives show at the highest dose activity change, negative = inhibition, actives largely listed as inhibitors; also: % is scaled to controls: 0 for no effect and ±100 for the full control effect
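Infected RBCs, 2% Hct / 0.05% parasitemia final; luciferase-reporter P. falciparum; cpd 96 h, 37 C, 5% CO2; luciferase detection reagent; luminescence.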
AMA1-RON2 inh: disrupts binding of P. falciparum AMA1 to RON2; AlphaScreen AMA1-biotinylated RON2 peptide binding; Potency, µM (top dose mostly 58.2 µM), for inactives: top-dose activity change, negative = inhibition, hits mostly inhibitors; 360,000 compounds, 0.2% hits;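 also: 0% = vehicle wells and -100% = peptide control; nearly all actives have a fitted effect of over 45% in size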
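AMA1 (3D7) with his tag at 25 nM final met compounds first, then biotinylated RON2 peptide at 25 nM; detection used donor plus acceptor beads, 10 µg/mL apiece, read by AlphaScreen after 30 min at room temperature.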
HCV inhibitor: inhibitors of hepatitis C virus infection; Huh7.5.1 HCVcc-Cre infection, luciferase reporter, 44 h; Potency, µM (top dose mostly 41.8 µM), inactives show at the top dose activity change, negative = inhibition, hits mostly inhibitors; 340,000 compounds, 3.4% hits; also: % is scaled to controls: 0 for no effect and ±100 for the full control effect
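1,000 cells/well; 4 h culture; + compound; + HCVcc-Cre (~0.5 moi); 44 h; luciferase substrate, RT 15 min; read 15 sec.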
SARS PLP yeast: SARS-CoV PLP inhibition in yeast; S. cerevisiae expressing SARS-CoV PLpro, growth rescue; Potency, µM (top dose mostly 32.9 µM), without a hit: at the highest dose activity, positive = growth rescue, usual class: activators; 330,000 compounds, 0.19% hits; AID 485353; calls by dose curve; also: 0% is about no effect; nearly all actives have a fitted effect of over 55% in size
NS1 inh: influenza NS1 inhibition. Potency, µM (top dose mostly 46.1 µM), inactives show top-dose activity, positive = more growth. 270,000 compounds, 0.4% hits; calls by dose curve; also: actives are rising curves; nearly all actives have a fitted effect of over 50% in size
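OD600 was taken as the measure of yeast growth restored by compound in an NS1-expressing S. cerevisiae strain. Cells had been washed out of glucose medium and diluted 1:100 into galactose -URA medium, pH 6.0.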
Pf growth 48h: inhibits P. falciparum growth in the first generation, 48 h | P. falciparum luciferase growth in erythrocytes, 48 h | Potency, µM (titrated, usually from 28.7 µM), for the others: at the top dose activity change, negative = inhibition, hits mostly inhibitors | 310,000 compounds, 5.9% hits | AID 504832; also: % is scaled to controls: 0 for no effect and ±100 for the full control effect
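Luminescence readout; reporter = integrated firefly luciferase in P. falciparum. RBC culture at 2% hematocrit, 0.1% parasitemia final, 37 C/5% CO2; decreased signal taken as growth inhibition.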
* marks the source's active call; other numbers are inactive results; ? = inconclusive; . = no result shown; [ ] = dose if it differs, or a comment. Unless noted, calls follow the shape of the dose curve; as a rule, active = well fitted curve in the direction sought with a large enough effect; inconclusive = small, poorly fitted or top-dose-only effect, or another doubt; inactive = no such curve, though single readings can be large; an effect the other way counts as inactive or inconclusive. Potency is read from the fitted curve at half-maximal effect.

SMILES	Pf growth 96h	AMA1-RON2 inh	HCV inhibitor	SARS PLP yeast	NS1 inh	Pf growth 48h
COc1ccc(-c2cc(OC(=O)c3ccc(F)cc3)c3c(C)oc(C)c3c(=O)c2)cc1	10µM*	.	.	-7%	-7%	?
O=C(Nc1cccc2ccccc12)N1CCN(Cc2ccccc2)CC1	10µM*	2%	-6%	-2%	-11%	-15%
CC[C@H]1CN(C)[C@H]2Cc3c([nH]c4ccccc34)C(=O)C[C@H]1[C@H]2C(=O)OC	.	.	.	.	13%	.
CCOc1cc(NC(=O)C2CC2)c(OCC)cc1NC(=O)c1ccccn1	.	6%	6%	2%	-25%	15µM*
COC(=O)[C@]12CCCCC=C1N(Cc1ccc(Cl)cc1Cl)C(=O)[C@H](CC(=O)N1CCC(c3ccccc3)CC1)C2	.	-7%	.	.	.	.
COCC(=O)OCC(=O)Nc1ccc(Cl)cc1[N+](=O)[O-]	14%	-8%	8%	-3%	.	46%
CCOC(=O)C1=C(C)N(c2ccc(OC)cc2)C(=O)/C1=C\c1ccc(O)c(OCC)c1	-20%	-8%	-2%	0%	7%	?
Cc1[nH]c(=O)[nH]c(=O)c1NS(=O)(=O)c1ccc2c(c1)CCCC2	.	27%	-6%	29%	0%	-13%
Cc1ccc(CNCC(O)(c2ccccc2)c2ccc(F)cc2)cc1 (stereo not given)	0%	-1%	8%	-6%	-11%	?
O=C(Cn1ncc(Cl)c(Cl)c1=O)c1ccc2c(c1)OCCO2	.	10%	2µM*	-35%	.	.
O=C(CCn1c(=O)oc2cc(Cl)ccc21)Nc1ccc(N2CCOCC2)cc1	13%	6%	?	-1%	5%	-15%
CCN(CC)CCOc1ccc(Br)cc1	2.6µM*	-9%	?	8%	1%	4%
CCC1CCC2(CC1)NC(=O)N(CC(=O)Nc1ccc(OC)c(Cl)c1)C2=O (stereo not given)	38%	-5%	-26%	4%	.	10%
CC(NC(=O)/C(C#N)=C/c1ccc(Cl)c([N+](=O)[O-])c1)c1ccccc1 (stereo not given)	3%	-2%	35µM*	-99%	-62%	-23%
O=C(C1CCC(CNc2c(N3CCCCC3)c(=O)c2=O)CC1)N1CCc2ccccc2C1 (stereo not given)	-44%	4%	-7%	-1%	-6%	9.3µM*
Cc1ccc2[nH]c(C(=O)O)c(-c3ccccc3)c2c1	7.4µM*	-2%	-3%	5%	-61%	7%
COc1cccc(NC(=O)Nc2nc(SC)ns2)c1	91%	0%	-9%	-9%	-10%	78%
Cc1ccc(-n2nc3ccc(N)cc3n2)cc1C	185%	37%	-1%	-5%	?	0%
COc1ccc2cc3cc(C(=O)NCCc4ccc(OC)c(OC)c4)oc3nc2c1	34%	10%	?	-1%	-35%	?
CCC1=C[C@@H]2CN(C1)Cc1c([nH]c3ccccc13)[C@@](C(=O)OC)(c1cc3c(cc1OC)N(C)[C@@H]1[C@@](O)(C(=O)OC)[C@H](OC(C)=O)[C@]4(CC)C=CCN5CC[C@]31[C@@H]54)C2	0.85µM*	.	.	.	.	0.48µM*
CCC(C(=O)O)C1CCC(C)C(C(C)C(O)C(C)C(=O)C(CC)C2OC3(C=CC(O)[C@@]4(CC[C@](C)(C5CC[C@@](O)(CC)C(C)O5)O4)O3)C(C)CC2C)O1 (stereo not given in full)	0.21µM*	.	.	.	.	0.43µM*
Cc1ccc(S(=O)(=O)Nc2c(C)n(C)n(-c3ccccc3)c2=O)cc1C(=O)OC(C)C(=O)N(C)c1ccccc1 (stereo not given)	15µM*	-6%	18%	4%	.	-22%
COc1ccc(-c2cn(CC[C@@H]3CC[C@H](NC(=O)Cc4ccccn4)[C@@H](CO)O3)nn2)cc1	.	33%	.	.	.	.
Cc1ccc2nc(/C(C#N)=C\c3ccc(N4CCCCC4)c([N+](=O)[O-])c3)[nH]c2c1	?	-9%	7.1µM*	.	?	?
O=C(OCC(=O)N1CCCCC1)c1c[nH]c2ccccc12	244%	-18%	5%	-1%	.	129%
CN(C)c1ccc(S(=O)(=O)N2CCCCC2)cc1NC(=O)COc1ccccc1F	-14%	-4%	-15%	-8%	?	?
O=C(Nc1ccncc1)Nc1ccc(Cl)cc1Cl	-4%	5%	?	6%	-10%	1.7µM*
